From the supplement of paper PMC10981050
Values joined by “and” are separate entries in the source; they are usually repeats but may differ in a detail not shown here. Equal values may be shown once. Where a name gives a salt, the structure may show the parent alone.

Assays:
Test in all cases: cell viability relative to vehicle control; higher = less cytotoxic
Settings in all cases: 10 µM
[1] = test system: K562
In short: (§1)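 Mutant clones made by CRISPR editing and their isogenic wild-type counterparts, from four leukaemia lines, were exposed to a single 10 µM dose of each library compound for 48 h. The supernatant was then removed and CellTiter-Glo luminescence was read. Viability was reported as percent of the on-plate vehicle control.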

[2] = test system: MARIMO
In short: as §1

[3] = test system: MOLM14
In short: as §1

[4] = test system: OCI-AML2
In short: as §1

Row | Structure (SMILES) | cell viability ([1]; SRSF2 genotype: SRSF2 P95H/wt) | cell viability ([1]; SRSF2 genotype: SRSF2 wt/wt) [%] | cell viability ([2]; SRSF2 genotype: SRSF2 P95H/wt) [%] | cell viability ([2]; SRSF2 genotype: SRSF2 wt/wt) [%] | cell viability ([3]; SRSF2 genotype: SRSF2 P95H/wt) [%] | cell viability ([3]; SRSF2 genotype: SRSF2 wt/wt) [%] | cell viability ([4]; SRSF2 genotype: P95H/wt) [%] | cell viability ([4]; SRSF2 genotype: wt/wt) [%]
1 | NC(=O)c1[nH]cnc1N [4-Amino-5-imidazolecarboxamide] | 101% and 104% | 105 | 101 | 107 | 99.1 | 108 | 97.3 | 108
2 | C[n+]1cc2c3c(ccc2c2ccc4cc5c(cc4c21)OCO5)OCO3 [Sanguinarine chloride] | 0.68% and 0.46% | 0.74 | 0.3 | 0.38 | 0.25 | 0.34 | 0.31 | 0.29
3 | Cc1ccc(S(=O)(=O)Nc2cc(-c3ccc(C#N)s3)ccc2C)cc1 | 12.9% and 36.3% | 33.5 | 7.34 | 8.88 | 1.58 | 1.53 | 2.78 | 5.12
4 | CCCCCCCCOC(=O)c1cc(O)c(O)c(O)c1 [Octyl gallate] | 47.3% and 44.6% | 58.7 | 32.3 | 51 | 48.4 | 28.9 | 52.9 | 56.1
5 | COc1cc(C=CC(=O)CC(=O)C=Cc2ccc(O)cc2)ccc1O [Demethoxycurcumin] | 46.9% and 54.2% | 64.6 | 62.9 | 64.4 | 8.11 | 13.7 | 13.5 | 23.6
6 | C=CC[S+]([O-])C[C@H](N)C(=O)O (stereo not given in full) [Alliin] | 105% | 107 | 104 | 96.5 | 114 | 107 | 102 | 98.2
7 | CC#CC(=O)Nc1ccc2ncnc(Nc3cccc(Br)c3)c2c1 | 7.91% and 17.6% | 20.9 | 34.7 | 35.5 | 0.84 | 1.92 | 1.61 | 6.95
8 | COc1ccc2cc(-c3nc(-c4ccc([S+](C)[O-])cc4)[nH]c3-c3ccncc3)ccc2c1 (stereo not given) [Tie2 kinase inhibitor] | 79% and 60.2% | 93.8 | 88.6 | 95.9 | 101 | 94.6 | 78.5 | 84.3
9 | COc1cc(C=O)ccc1O [Vanillin] | 94.2% and 102% | 99.7 | 102 | 105 | 103 | 102 | 105 | 97.5
10 | C[C@]12CC[C@@H]3c4ccc(O)cc4CC[C@H]3[C@@H]1CCC2=O [Estrone] | 100% and 92.7% | 103 | 94.5 | 96.6 | 101 | 99.1 | 101 | 113
11 | COC(=O)Nc1nc2cc([S+]([O-])c3ccccc3)ccc2[nH]1 (stereo not given) [Oxfendazole] | 50.5% and 57.7% | 58.5 | 55.2 | 49.4 | 70.5 | 70.4 | 80 | 78
12 | Cc1ccc2nc(NCCN)c3ncc(C)n3c2c1 | 37.6% and 36.4% | 34.5 | 7.18 | 3 | 1.38 | 0.62 | 2.44 | 13
13 | COc1ccnc(C[S+]([O-])c2nc3cc(-n4cccc4)ccc3[nH]2)c1C (stereo not given) [Ilaprazole] | 90.7% and 95.4% | 92.4 | 87.3 | 105 | 99.9 | 101 | 82.5 | 97.3
14 | CN(C)C(=O)[C@H](O)[C@H](Cc1ccccc1)NC(=O)c1cc2cc(Cl)ccc2[nH]1 | 92.2% and 98.4% | 98 | 95.3 | 98.2 | 88.9 | 104 | 90 | 84.7
15 | COC(=O)N[C@H](C(=O)N1CCC[C@H]1C(=O)Nc1ccc([C@@H]2CC[C@@H](c3ccc(NC(=O)[C@@H]4CCCN4C(=O)[C@@H](NC(=O)OC)C(C)C)cc3)N2c2ccc(C(C)(C)C)cc2)cc1)C(C)C [Ombitasvir(ABT-267)] | 83.3% and 81.3% | 91 | 89.8 | 96.3 | 91.9 | 92.5 | 112 | 99.6
16 | Cc1cccc(CC(=O)N2CCc3c2ccc(-c2cn(C)c4ncnc(N)c24)c3F)n1 | 75.2% and 84.4% | 80.4 | 74.5 | 72.5 | 80.8 | 93.8 | 69.3 | 73.8
17 | C[C@H]1[C@H](OC(=O)CCC(=O)O)O[C@@H]2O[C@@]3(C)CC[C@H]4[C@H](C)CC[C@@H]1[C@@]24OO3 [Artesunate] | 43.3% and 38.6% | 41.2 | 42.7 | 37.8 | 34.5 | 28.3 | 2.96 | 17.9
18 | CC(C)c1cnn2c(NCc3ccccc3-n3cccn3)nc(OC3CCCNC3)nc12 (stereo not given) | 5.8% and 12.8% | 9.75 | 0.54 | 0.75 | 0.56 | 0.56 | 0.46 | 1.89
19 | COC(=O)c1ccc(O)cc1 [Methyl 4-hydroxybenzoate] | 93% and 82.6% | 88.2 | 90.5 | 94.1 | 91.9 | 95.5 | 91.2 | 90.5
20 | Cc1ccc(CNc2ncnc3ccc(-c4ccc(CO)o4)cc23)o1 | 97.3% and 96.8% | 101 | 90 | 95.8 | 81.7 | 94.2 | 77.5 | 84.3

Row | Structure (SMILES) | cell viability ([1]; SRSF2 genotype: SRSF2 P95H/wt) | cell viability ([1]; SRSF2 genotype: SRSF2 wt/wt) [%] | cell viability ([2]; SRSF2 genotype: SRSF2 P95H/wt) [%] | cell viability ([2]; SRSF2 genotype: SRSF2 wt/wt) [%] | cell viability ([3]; SRSF2 genotype: SRSF2 P95H/wt) [%] | cell viability ([3]; SRSF2 genotype: SRSF2 wt/wt) [%] | cell viability ([4]; SRSF2 genotype: P95H/wt) [%] | cell viability ([4]; SRSF2 genotype: wt/wt) [%]
21 | CCc1nc(-c2cccc(C)c2)c(-c2ccnc(NC(=O)c3ccccc3)c2)s1 | 75.8% and 73% | 66.3 | 72.3 | 64 | 76.5 | 86.7 | 83.7 | 76.5
22 | O=C(O)Cc1cccc(OCCCN(Cc2cccc(C(F)(F)F)c2Cl)CC(c2ccccc2)c2ccccc2)c1 | 98.2% and 93.9% | 92.9 | 97.9 | 113 | 88.6 | 96.7 | 90.9 | 98.5
23 | COCCCN1CCC(NC(=O)c2cc(Cl)c(N)c3c2OCC3)CC1 [Prucalopride] | 86.4% and 82% | 81.5 | 85.9 | 91.6 | 87.3 | 88.9 | 80.5 | 88.7
24 | Fc1ccc([C@@H]2CCNC[C@H]2COc2ccc3c(c2)OCO3)cc1 [Paroxetine HCl] | 63.6% and 68.3% | 67.6 | 44 | 44.1 | 47.7 | 56.5 | 43 | 52.4
25 | C[C@]12CC[C@@H]3c4ccc(O)cc4CC[C@H]3[C@@H]1CC[C@@H]2OC(=O)CCC1CCCC1 [Estradiol Cypionate] | 91.5% and 90.9% | 91.3 | 86.9 | 81.6 | 75 | 84.1 | 55.4 | 53.1
26 | C[C@@H]1CC[C@@]2(OC1)O[C@H]1C[C@H]3[C@@H]4CC=C5C[C@@H](O[C@@H]6O[C@H](CO)[C@@H](O)[C@H](O[C@@H]7O[C@H](CO)[C@@H](O)[C@H](O)[C@H]7O)[C@H]6O[C@@H]6O[C@@H](C)[C@H](O)[C@@H](O)[C@H]6O)CC[C@]5(C)[C@H]4CC[C@]3(C)[C@H]1[C@@H]2C [Gracillin] | 31.2% and 29.4% | 1.47 | 70.2 | 11.4 | 12 | 0.55 | 5.61 | 4.21
27 | NNC(=O)c1ccncc1.Nc1ccc(C(=O)O)c(O)c1 [pasiniazid] | 109% and 113% | 114 | 106 | 106 | 101 | 108 | 119 | 93.9
28 | C=C(C)[C@@H]1CC[C@]2(C(=O)O)CC[C@]3(C)[C@H](CC[C@@H]4[C@@]5(C)CC[C@H](O)C(C)(C)[C@@H]5CC[C@]43C)[C@@H]12 [Betulinic acid] | 72% and 77.2% | 80.1 | 82.3 | 51.4 | 86.7 | 89.3 | 61.9 | 65
29 | CC(=O)S[C@@H]1CC2=CC(=O)CC[C@]2(C)[C@H]2CC[C@@]3(C)[C@@H](CC[C@@]34CCC(=O)O4)[C@H]12 [spironolactone] | 87.8% and 90.2% | 89.7 | 78.3 | 84.5 | 90.1 | 91.5 | 90.6 | 97.9
30 | CC(C)NC(=O)C1CCC(n2c(NC(=O)c3ccc(F)cc3)nc3ccc(CN4CCC(C(C)(C)O)CC4)cc32)CC1 (stereo not given) [Belizatinib (TSR-011)] | 59.4% and 65.3% | 56.9 | 41.4 | 45 | 7.89 | 11.3 | 19 | 35.3
31 | CC(C)=CCC[C@](C)(O[C@@H]1O[C@H](CO[C@@H]2OC[C@@H](O)[C@H](O)[C@H]2O)[C@@H](O)[C@H](O)[C@H]1O)[C@H]1CC[C@]2(C)[C@@H]1[C@H](O)C[C@@H]1[C@@]3(C)CC[C@H](O[C@@H]4O[C@H](CO)[C@@H](O)[C@H](O)[C@H]4O[C@@H]4O[C@H](CO)[C@@H](O)[C@H](O)[C@H]4O)C(C)(C)[C@@H]3CC[C@]12C [Ginsenoside Rb3] | 101% and 96.7% | 108 | 103 | 103 | 109 | 102 | 101 | 101
32 | CC(C)=CCC/C(C)=C/C=O [Citral] | 96% and 106% | 94.4 | 88.4 | 98.9 | 88.2 | 94.8 | 95.3 | 92
33 | COc1cc2c3cc1Oc1c(OC)c(OC)cc4c1[C@@H](Cc1ccc(O)c(c1)Oc1ccc(cc1)C[C@@H]3N(C)CC2)N(C)CC4 [Berbamine] | 62.8% and 49.4% | 57.5 | 72.7 | 67.2 | 72.8 | 67.6 | 39.3 | 54.9
34 | COc1cc(CCc2cc(NC(=O)c3ccc(N4CC(C)NC(C)C4)cc3)n[nH]2)cc(OC)c1 (stereo not given) | 68.8% and 79.7% | 59.6 | 46 | 42.1 | 14.4 | 21.5 | 8.06 | 17.9
35 | CN(Cc1ccc(C(C)(C)C)cc1)Cc1cccc2ccccc12 [Butenafine HCl] | 97% and 102% | 91.6 | 84.1 | 105 | 93.4 | 98 | 85.5 | 101
36 | O=C(N[C@H](CO)[C@H](O)c1ccc([N+](=O)[O-])cc1)C(Cl)Cl [Chloramphenicol (Chloromycetin)] | 92.7% and 92% | 94.8 | 104 | 106 | 95.6 | 96.8 | 96 | 103
37 | Nc1c(CC(=O)O)cccc1C(=O)c1ccc(Br)cc1 [Bromfenac Sodium] | 106% and 105% | 97.3 | 105 | 98.3 | 102 | 102 | 107 | 104
38 | OCCc1ccc(O)c(O)c1 [Hydroxytyrosol] | 94.8% and 103% | 98.2 | 90.5 | 103 | 97.5 | 104 | 105 | 106
39 | C[C@H]1C[C@@H]2[C@H]([C@@H](O)C[C@@]3(C)[C@H]2CC[C@]3(O)C(=O)CO)[C@@]2(C)C=CC(=O)C=C12 [Methylprednisolone] | 100% and 106% | 103 | 110 | 103 | 95.8 | 98.8 | 99.8 | 107
40 | COC(=O)[C@H](c1ccccc1Cl)N1CCc2sccc2C1 [Clopidogrel (Plavix)] | 98.2% and 98.5% | 94.4 | 78.9 | 101 | 94.1 | 96.9 | 85.4 | 93.4
